Source: PubChem
The list is not random: actives were taken first. Their share in the collection is about 7.6%.
RORg inh: qHTS for inhibitors of ROR gamma transcriptional activity; Drosophila S2 Gal4-RORgamma UAS-luciferase reporter, 20 h; Potency, µM (titrated, usually from 53.6 µM), for inactives: at the top dose activity change, negative = inhibition, usual class: inhibitors; 5.4% of 310,000 active; AID 2551, 2010; also: potency is read from the fitted curve at half-maximal effect; % is scaled to controls: 0 for no effect and ±100 for the full control effect; nearly all actives have a fitted effect of over 60% in size
Target sequence (P51450 whole entry, looked up, the tested form may be a part): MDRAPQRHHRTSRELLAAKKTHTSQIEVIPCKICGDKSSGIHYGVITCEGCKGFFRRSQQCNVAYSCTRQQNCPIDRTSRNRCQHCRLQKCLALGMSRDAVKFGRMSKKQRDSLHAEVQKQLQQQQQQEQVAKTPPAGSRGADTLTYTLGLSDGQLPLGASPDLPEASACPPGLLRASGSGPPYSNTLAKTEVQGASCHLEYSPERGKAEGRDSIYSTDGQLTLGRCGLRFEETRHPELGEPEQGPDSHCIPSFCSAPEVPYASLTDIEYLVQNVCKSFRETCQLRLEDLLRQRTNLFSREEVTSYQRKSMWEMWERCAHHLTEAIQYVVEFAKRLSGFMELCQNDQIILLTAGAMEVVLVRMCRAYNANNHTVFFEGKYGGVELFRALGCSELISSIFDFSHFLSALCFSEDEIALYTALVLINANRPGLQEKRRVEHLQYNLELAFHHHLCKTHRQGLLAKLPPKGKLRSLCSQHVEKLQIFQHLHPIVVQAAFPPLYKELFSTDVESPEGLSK
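Schneider cells (Drosophila), stable Gal4 DBD–ROR gamma + UAS-luc; 1 hr cmpd preincubation; Cu2+ induction 700 uM final; 20 hr ambient; luminescence.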
ELG1 repair inh: qHTS screen for small molecules that inhibit ELG1-dependent DNA repair in human embryonic kidney (HEK293T) cells expressing luciferase-tagged ELG1. HEK293T ELG1-luciferase reporter, luminescence, 16 h; DNA damage induced by 5-fluorouridine. Potency, µM (titrated, usually from 46.1 µM), for the others: at the top dose activity change, negative = inhibition, usual class: inhibitors. 2.3% of 330,000 active. AID 504467, 2011; also: potency is read from the fitted curve at half-maximal effect; % is scaled to controls: 0 for no effect and ±100 for the full control effect; nearly all actives have a fitted effect of over 55% in size
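HEK293T cells expressing luciferase-tagged ELG1 (2,000/well) received 5-Fluorouridine plus compound or DMSO for 16 hr at 37 °C. Luciferase was read by ONE-Glo luminescence after 30 min at room temperature.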
p53 reactivation: qHTS assay for re-activators of p53 using a Luc reporter. H1299 p53-A138V BP100-luciferase reporter, luminescence, 24 h. Potency, µM (series often up to 92.2 µM), inactives show at the top dose activity change, positive = activation, hits mostly activators. 0.063% of 320,000 active. AID 504706, 2011; also: potency is read from the fitted curve at half-maximal effect; % of control where 0% means no effect; nearly all actives have a fitted effect of over 45% in size
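p53-null H1299 cells stably carrying temperature-sensitive p53-A138V and a BP100-luciferase reporter were pinned with compounds (4-point, 1:5 series) and held 24 hrs at 37 deg C. Luminescence was read 10 min after detection reagent.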
Giardia kill: Small Molecules that selectively kill Giardia lamblia: qHTS. 0.15% of 340,000 active. activity change, % at 7.66 µM, hits read low. Giardia lamblia trophozoite viability; in the data active = activity change below about -80%; inconclusive = between about -30% and that limit;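 also: parasites exposed to compound for two days anaerobically before the ATP read; % is scaled to controls: 0 for no effect and ±100 for the full control effect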
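Compounds were tested on trophozoites seeded at 100 cells/well and held 48 hrs at 37 deg C anaerobically. An ATP-based luminescent kit measured the remaining live cells.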
BRCA1 expr act: qHTS Assay to Identify Small Molecule Activators of BRCA1 Expression; MCF7-BRCA1-FFLuc reporter, luminescence, 48 h; response scale: scaled: vehicle 0%, 10 µM genistein 100%; Potency, µM (series often up to 46.1 µM), inactives show top-dose activation, usual class: activators; 1.1% of 380,000 active; also: potency is read from the fitted curve at half-maximal effect; nearly all actives have a fitted effect of over 80% in size
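Using MCF7 cells harboring a BRCA1 firefly luciferase reporter, plated 2 h before compound pinning, the screen measured luminescence after 48 h incubation. Responses were normalized to DMSO and 10 microM genistein, then fitted for concentration-effect.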
VP16 counter: VP16 counterscreen qHTS for inhibitors of ROR gamma transcriptional activity | AID 2546, 2010 | Drosophila S2 Gal4-VP16 UAS-luciferase, luminescence, 20 h | 3.5% of 310,000 active | Potency, µM (series often up to 53.6 µM), for the others: at the highest dose activity, negative = inhibition, usual class: inhibitors;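 also: Gal4-VP16 expression switched on by copper sulfate through the metallothionein promoter; potency is read from the fitted curve at half-maximal effect; % is scaled to controls: 0 for no effect and ±100 for the full control effect; nearly all actives have a fitted effect of over 50% in size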
Active calls of the source: *; ? = inconclusive; . = no result given; [ ] = dose if it differs, or a comment. Unless noted, calls follow the shape of the dose curve; as a rule, active = well fitted curve in the direction sought with a large enough effect; inconclusive = small, poorly fitted or top-dose-only effect, or another doubt; inactive = no such curve, though single readings can be large; an effect the other way counts as inactive or inconclusive.

SMILES	RORg inh	ELG1 repair inh	p53 reactivation	Giardia kill	BRCA1 expr act	VP16 counter
Cc1ccc(Cc2cnc(N3C(=N)SC(c4ccccc4)C3=O)s2)cc1 (configuration not stated)	11µM*	?	19%	-6	-39%	4µM*
COc1ccc(CCN2C(=O)c3[nH]nc(-c4ccccc4O)c3C2c2ccccc2)cc1OC (configuration not stated)	-24%	13µM*	-6%	3	-82%	-28%
O=C(CCOc1ccccc1)Nc1ccnn1C1CCN(Cc2ccc(F)cc2)CC1	-2%	-20%	3%	-8	-23%	3%
Fc1ccccc1COc1ccccc1/C=N/Nc1nc(N2CCCC2)nc(N2CCCC2)n1	6.3µM*	?	7%	6	-18%	13µM*
Clc1cccc(CN2CCc3c([nH]c4ccccc34)C2)c1Cl	1%	?	1%	14	-6%	-13%
COc1cccc(C(=O)NC(=S)Nc2ccc([N+](=O)[O-])cc2C)c1	7.1µM*	13%	-4%	-9	-35%	?
Cc1cc(C(=O)NC2CCCc3c2cnn3-c2ccccc2F)nc(C)n1 (configuration not stated)	-1%	13µM*	-8%	-1	-6%	-9%
CC(=O)c1c(C)n(C)c2ccc(O)cc12	-22%	?	0%	6	-17%	0%
CCOC(=O)C1=C(C)N(C)C(=S)NC1c1ccc(Cl)cc1 (configuration not stated)	?	?	-13%	1	-20%	3.5µM*
CC(C)(C)OC(=O)NC(Cc1ccccc1)C(=O)NC1COC2CC(n3cc(F)c(=O)[nH]c3=O)OC12 (configuration not stated)	43%	.	.	1	.	4%
O=C(NCCOc1ccccc1Cl)c1cc(F)c(F)cc1Cl	-15%	?	?	-22	7.1µM*	-2%
COc1cccc(-c2nnc(NC(=O)c3ccco3)s2)c1	1%	?	18%	-14	6.3µM*	-3%
Cc1nc(SCC(=O)NCc2ccco2)c2c(C)c(C)sc2n1	-25%	-18%	-11%	13	-35%	22%
CCC(CCCO)CCC[C@H](C)CCC1OCCO1 (some centres not stated)	.	16%	4%	-3	7%	.
COc1ccc(/C=N\NC(=O)c2ccccc2OC)cc1COc1ccccc1C	?	?	-7%	0	-42%	-17%
COc1cc(NC(=S)Nc2ccc(Br)cc2Cl)c(OC)cc1Cl	?	?	22%	1	-4%	?
Cc1ccc(C(=O)OCC(=O)N2CCc3ccccc32)cc1	13%	?	11%	-4	79%	-5%
COc1ccc(/C=C(/NC(=O)c2ccccc2)C(=O)N/N=C/c2sccc2C)cc1	13µM*	-29%	-14%	-7	-23%	?
CC1(C)C2CCC1(C)C(NC(=O)/C=C/c1ccccc1)C2 (configuration not stated)	?	?	18%	23	5%	18µM*
COC(=O)C1=C(C)N(Cc2ccccc2)C(=S)N[C@H]1c1cccc(F)c1	4.5µM*	-21%	1%	2	-17%	13µM*
O=C(NCc1cccnc1)/C(=C/c1ccc(-c2cccc(Cl)c2)o1)S(=O)(=O)c1ccccc1	11µM*	?	-31%	3	-63%	?
COc1ccccc1N1CCN(C(=O)CSc2nnc3c4ccccc4nc(Cc4ccccc4)n23)CC1	-11%	9.2µM*	-6%	.	.	-3%
COc1ccc(-c2cc(C(=O)N3CCN(c4ccccc4OC)CC3)no2)cc1OC	33%	-16%	-1%	-5	-21%	-1%[10 µM]
COCc1cc(=O)n2[nH]c(SCc3ccccc3)nc2n1	0%	10%	-3%	25	4%	-13%
CC1(C)CC(=O)/C(=N/Nc2ccc(Cl)cc2)CO1	9%	?	20%	2	3.5µM*	-13%
SMILES	RORg inh	ELG1 repair inh	p53 reactivation	Giardia kill	BRCA1 expr act	VP16 counter
CCOCCCn1c(=S)[nH]c2cc(C(=O)N3CCN(c4ccccc4)CC3)ccc2c1=O	13µM*	-10%	6%	-22	-16%	?
CCCCC(=O)Nc1ccc(C(=O)OC2CCCCC2)cc1	34%	-6%	12%	-10	11%	8%
Fc1cccc(CN2CCC(Cc3ccccc3)CC2)c1	-5%	-10%	.	17	1%	-20%
C=CCn1c(COc2ccccc2)nnc1SCc1ccc(C#N)cc1	17%	-9%	-4%	-18	-27%	-2%
Cc1cc(C)n(-c2ccc(NC(=O)C3CCN(Cc4cc(C)c(C)o4)CC3)cc2)n1	1%	-5%	16%	9	-24%	-11%
CCCn1c(=S)[nH]c2ccccc2c1=O	2.8µM*	0%	10%	-5	11%	7.9µM*
O=C(Nc1cc(F)ccc1F)c1cnn2c(C(F)F)cc(-c3ccccc3)nc12	.	.	.	.	-6%	.
CC(=O)Nc1ccc(C(=O)Nc2ccc(S(=O)(=O)N3CCCCC3)cc2)cc1	9%	-8%	-1%	-19	-15%	-1%
COc1ccc(/C=N/NC(=S)Nc2cccc(C(=O)O)c2)cc1	3.5µM*	?	-7%	-14	15%	11µM*
CCOc1cc(NC(=S)NCC(C)C)c(OCC)cc1NC(=O)c1cccs1	4µM*	0%	25%	-8	4%	8.9µM*
CN(C)S(=O)(=O)c1cccc(NC(=S)N/N=C/c2cc(Br)ccc2O)c1	1%	2.9µM*	?	-3	-81%	-8%
O=C(NCCCc1ccccc1)c1cnc2n(c1=O)CCS2	-27%	?	?	11	6.3µM*	2%
COC(=O)[C@@H](NC(=O)O[C@@H]1C(=O)c2cc(OC)ccc2O[C@H]1c1cccc(OC)c1)C(C)C	23%	.	.	.	.	-13%
COc1ccccc1/C(O)=C(\C#N)c1nc2ccccc2[nH]1	1.4µM*	3%	8%	2	-23%	-7%
CCOc1ccc(/C=N/NC(=O)C(O)c2ccccc2)c(O)c1 (configuration not stated)	0.79µM*	?	-47%	-24	-36%	2µM*
NC(=O)SCC(=O)Nc1cccc(Cl)c1	10µM*	15%	4%	5	-7%	?
Cc1scc(C(=O)N/N=C/c2ccco2)c1C	-38%	?	?	4	86%	-5%
O=C(c1ccc2c(c1)N(Cc1ccc(Cl)cc1)C(=O)c1ccccc1S2(=O)=O)N1CCN(c2ccccn2)CC1	.	.	.	.	0%	.
CNc1ccc(Br)cc(C(=O)/C=C/c2ccc(Cl)cc2Cl)c1=O	?	?	-11%	1	-83%	-29%
